The whole screen tested about 5,500 compounds, of which about 2,000 (36%) were called active. Roughly 18% stayed inconclusive and do not appear here. Rule as the data show it: active = normalized growth mostly below about 0.91 (no sharp cut-off); inconclusive = no clear call, values can overlap the other calls; inactive = mostly above about 0.92. Some of the results follow.
Assay: chemical genetic growth profiling, strain panel (AID 1159580);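 also: tested at 20 µM; growth read once vehicle control cultures reached saturation at 30 °C; 1 = growth at the plate median or of vehicle wells; lower values mean less growth of the strain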
Details: S. cerevisiae deletion strains, growth OD

Measured: normalized growth

CC1C/C=C/C=C/C=C/C=C/C(O[C@@H]2O[C@H](C)[C@@H](O)[C@H](N)[C@@H]2O)CC2OC(O)(CC(O)CC3OC3/C=C/C(=O)O1)CC(O)C2C(=O)O (stereo not given in full)
active: locus YBR171W, strain sec66, hits give low values 0.142 | locus YCL061C, strain MRC1, hits give low values 0.802 | locus YCR088W, strain abp1, hits give low values 0.126 | locus YER015W, strain faa2, hits give low values 0.823 | locus YER155C, strain BEM2 (second series), hits give low values 0.711 | locus YGL227W, strain vid30, hits give low values 0.0655 | locus YKR026C, strain gcn3, hits give low values 0.296 | locus YLR357W, strain rsc2, hits give low values 0.427 | locus YMR125W, strain sto1, hits give low values 0.0829 | locus YNL248C, strain rpa49, hits give low values 0.544
inactive: locus YAL021C, strain ccr4, hits give low values 1.02 | locus YAL026C, strain drs2, hits give low values 0.94 | locus YAL030W, strain snc1, hits give low values 1 | locus YBL061C, strain skt5, hits give low values 1 | locus YBR009C, strain hhf1, hits give low values 0.981 | locus YBR023C, strain chs3, hits give low values 0.992 | locus YBR231C, strain swc5, hits give low values 0.981 | locus YBR279W, strain paf1, hits give low values 1 | locus YCL011C, strain gbp2, hits give low values 0.989 | locus YCL016C, strain dcc1, hits give low values 0.993 | locus YCL069W, strain vba3, hits give low values 1.01 | locus YDL005C, strain med2, hits give low values 0.993 | locus YDL040C, strain nat1, hits give low values 0.993 | locus YDR001C, strain nth1, hits give low values 1 | locus YDR069C, strain doa4, hits give low values 0.983 | locus YDR137W, strain rgp1, hits give low values 1.01 | locus YDR159W, strain sac3, hits give low values 0.958 | locus YDR195W, strain ref2 0.945 | locus YDR297W, strain sur2, hits give low values 1 | locus YDR334W, strain swr1, hits give low values 0.999 | locus YDR335W, strain msn5, hits give low values 0.985 | locus YDR392W, strain spt3, hits give low values 0.848 | locus YEL003W, strain gim4, hits give low values 0.991 | locus YEL037C, strain rad23, hits give low values 0.992 | locus YEL061C, strain CIN8 (second series), hits give low values 0.984 | locus YER016W, strain bim1, hits give low values 0.978 | locus YER111C, strain swi4, hits give low values 0.981 | locus YFR010W, strain ubp6, hits give low values 0.982 | locus YGL167C, strain pmr1, hits give low values 0.984 | locus YGL173C, strain kem1, hits give low values 0.997 | locus YGL240W, strain doc1, hits give low values 0.996 | locus YGL253W, strain hxk2, hits give low values 0.973 | locus YHR013C, strain ard1, hits give low values 0.957 | locus YHR027C, strain rpn1, hits give low values 1 | locus YHR030C, strain SLT2, hits give low values 0.972 | locus YHR079C, strain IRE1, hits give low values 0.975 | locus YHR142W, strain chs7, hits give low values 1.02 | locus YJL092W, strain hpr5, hits give low values 0.964 | locus YJL095W, strain BCK1 (second series), hits give low values 1 | locus YJL095W, strain BCK1, hits give low values 1 | locus YJL115W, strain asf1, hits give low values 1 | locus YJL129C, strain trk1, hits give low values 0.949 | locus YJL154C, strain vps35, hits give low values 0.995 | locus YJL164C, strain tpk1, hits give low values 1.01 | locus YJL166W, strain qcr8, hits give low values 0.992 | locus YJL187C, strain SWE1, hits give low values 1 | locus YJR066W, strain TOR1, hits give low values 0.943 | locus YKL160W, strain elf1, hits give low values 1.04 | locus YKR091W, strain srl3, hits give low values 0.999 | locus YLL001W, strain dnm1, hits give low values 0.982 | locus YLL026W, hits give low values 1 | locus YLL041C, strain sdh2, hits give low values 0.998 | locus YLR027C, strain aat2, hits give low values 1 | locus YLR113W, strain HOG1, hits give low values 1.02 | locus YLR221C, strain rsa3, hits give low values 1.02 | locus YLR258W, strain gsy2, hits give low values 0.977 | locus YLR262C, strain YPT6 (second series), hits give low values 1.01 | locus YLR320W, strain mms22, hits give low values 1 | locus YLR342W, strain FKS1, hits give low values 0.994 | locus YLR370C, strain arc18, hits give low values 1.02 | locus YLR384C, strain iki3, hits give low values 0.994 | locus YML120C, strain ndi1, hits give low values 1.01 | locus YMR058W, strain fet3, hits give low values 0.921 | locus YMR129W, hits give low values 0.987 | locus YMR205C, strain PFK2, hits give low values 0.985 | locus YMR231W, strain pep5, hits give low values 0.997 | locus YNL071W, strain lat1, hits give low values 1 | locus YNL183C, strain NPR1, hits give low values 0.956 | locus YNL209W, strain ssb2, hits give low values 0.999 | locus YNL322C, strain KRE1 (second series), hits give low values 1 | locus YNR049C, strain mso1, hits give low values 0.994 | locus YOR001W, strain rrp6, hits give low values 1.01 | locus YOR070C, strain gyp1, hits give low values 0.998 | locus YOR080W, strain dia2, hits give low values 1 | locus YOR083W, strain WHI5, hits give low values 1.03 | locus YOR106W, strain vam3, hits give low values 1.03 | locus YOR231W, strain MKK1, hits give low values 0.963 | locus YOR265W, strain rbl2, hits give low values 0.999 | locus YOR270C, strain vph1, hits give low values 0.948 | locus YOR290C, strain snf2, hits give low values 0.953 | locus YPL051W, strain arl3, hits give low values 1 | locus YPL078C, strain atp4, hits give low values 1.02 | locus YPL106C, strain sse1, hits give low values 1.01 | locus YPL240C, strain hsp82, hits give low values 1 | locus YPL256C, strain CLN2, hits give low values 0.991
